Results on 40 molecules are retold here after PubChem BioAssay AID1845224 (National Center for Advancing Translational Sciences (NCATS), 2023).

Results filed as inconclusive are left out. Entries that show only a call come without a potency. Activity calls are given as the source filed them. Calls follow the shape of the dose curve; as a rule, active = well fitted curve in the direction sought with a large enough effect; inconclusive = small, poorly fitted or top-dose-only effect, or another doubt; inactive = no such curve, though single readings can be large or run the other way.
Potency is read from the fitted curve at half-maximal effect.

In this experiment the test system is NanoLuc luciferase (engineered Oplophorus gracilirostris luciferase). In words: Confirmatory Nanoluciferase (NLuc) qHTS assay for identification of artifact compounds. As to conditions: secreted NLuc in S16 cell medium, luminescence, 5 min; series mostly up to 39 µM. The source says: PI: Alexander Tropsha Ph.D. UNC Eshelman School of Pharmacy University of North Carolina, Chapel Hill, North Carolina Hits from high-throughput screening (HTS) of chemical libraries are often false positives due to their interference with the assay detection technology. In response to this problem, we generated the largest publicly available library of chemical liabilities and developed a free webtool to predict HTS artifacts, both of which are described herein. More specifically, we generated, curated, and integrated HTS datasets for thiol reactivity, redox activity, and luciferase (firefly and nano) activity. Using these curated datasets, we developed and validated several Quantitative Structure-Interference Relationship (QSIR) models to predict nuisance behavior. […] These models were employed for virtual profiling of the National Center for Advancing Translational Science's (NCATS) in-house library, and 256 compounds for each assay were selected for the experimental validation of nuisance behavior. The BA for these external predictions ranged from 58 to 78% for compounds within the applicability domains of the models. […] The models developed in this study, along with aggregation models previously developed by our group (SCAM Detective) were implemented in "Liability Predictor," an online tool which may be used as part of chemical library design or for triaging HTS hits. Both the models and the curated datasets are publicly available at https://liability.mml.unc.edu/.
PROTOCOL TABLE SEQUENCE No. (e.g., 1, 2, 3, etc.); PARAMETER (e.g., Cells, Incubation, Reagent, etc.); VALUE; DESCRIPTION. 1; Reagent; 2 uL; Nanoluciferase media. 2; Compounds and control; 16 nL; Kalypsis pin tool (Wako USA) equipped with a 1536-well pin head. 3; Incubation; 15 min. 4; Reagent; 2 uL; Luciferase enzyme. 5; Incubation; 5 min. 6; Detection; Luminescence, ViewLux microplate reader. NOTES (numbers refer to Sequence numbers above) 1. Medium was collected from the culture flasks of NLuc-expressing S16 cells (80% confluent) prior to cell plating, filtered through a 0.22um filter, and frozen at -20C prior to use. Media was diluted (1:55) and 2 uL was dispensed into all wells of a 1536-well assay plate (solid-bottom white plate; Greiner Bio One, Monroe, NC). 2. A Wako Pin-tool (Wako Automation, Richmond, VA) was used to transfer 16 nL of compounds (consisting of 7-plates in qHTS format, final concentration range 18.3 nM to 114 uM) or control Cilnidipine (final concentration range 623 nM to 80 uM). 3. 15 min. incubation at room temperature protected from light. 4. 2 uL of NLuc substrate (1:100 in Nano-Glo luciferase buffer; Nano-Glo luminescence assay, Promega, Madison, WI) was dispensed for a final assay volume of 4 uL. 5. Plates were centrifuged (121xg, 15 seconds) and incubated for 5 minutes. 6. Samples were read for luminescence on a ViewLux CCD imager (PerkinElmer). Data were normalized to no-enzyme (0% activity) and no-inhibitor (DMSO; 100%) controls and the resulting percent inhibition data were fitted to a 4-parameter Hill equation using NCATS in-house software.
In general terms: In qHTS, concentration-response curves come from the screen itself.
`Fc1ccc(-c2cc(-c3nc(-c4ccc(Cl)cc4)no3)[nH]n2)cc1`: the Potency result was “inactive”.
As for `CC(C)(O)C1CC[C@@]2(C)C3CCC4[C@@]5(C)CCCC(C)(C)C5C(O)C[C@]4(C)[C@]3(C)CC[C@@H]12` (stereo not given in full), the Potency entry is “inactive”.
Turning to `COC(=O)c1c(NC(=O)c2nc(SCc3cccc(C)c3)ncc2Cl)sc2c1CCCC2`, the Potency entry was “inactive”.
As for `Cc1cc2oc(=O)cc(C)c2c2occ(-c3ccc(Cl)cc3)c12`, the Potency entry was “inactive”.
The entry for `COc1cccc2cc(C(=O)Nc3ccc(F)c(F)c3)c(=O)oc12` is “inactive”; for `C=C(C)[C@]12C[C@@H](C)[C@@]34OC(Cc5ccccc5)(O[C@@H]1[C@@H]3C=C(COC(=O)Cc1cc(OC)c(O)cc1I)C[C@]1(O)C(=O)C(C)=C[C@@H]41)O2` it is “inactive”.
As for `O=C(O)c1sc2c(c1-c1nc3ccccc3s1)CCNC2`, the Potency result was “inactive”.
For `COc1cccc(N2CCN(c3c4c(nc5nncn35)CCC4)CC2)c1`, the Potency result is “inactive”.
`O=S1(=O)N=C(Oc2ccc(-c3ccccc3)cc2)c2ccccc21`: the Potency entry was “inactive”.
Regarding `C=C[C@@]1(C)CC(=O)[C@]2(O)[C@@]3(C)[C@@H](O)CCC(C)(C)[C@@H]3[C@H](OC(=O)CCN(C)C)[C@H](OC(C)=O)[C@@]2(C)O1`, the Potency result is “inactive”.
Take `O=C(CSc1ccnc(=O)[nH]1)NCc1ccc(F)cc1`: the Potency result is “inactive”.
Consider `O=C(Nc1nnc(-c2ccco2)o1)c1ccc(Cl)c(Cl)c1`, for which the Potency result is “inactive”.
As to `O=c1oc2ccc(F)cc2cc1-c1nc(-c2cccs2)no1`, the Potency entry was “inactive”.
Take `N#C/C(=C\c1ccc(-c2cc(Cl)ccc2Cl)o1)C(=O)Nc1ccccc1C(=O)O`: the Potency was 12.2 µM (active).
`CCc1cccc(C)c1NC(=O)Cn1c(=O)n(-c2ccc(C)cc2)c(=O)c2c1cnn2C`: the Potency result was “inactive”.
Take `Brc1ccc2nc(SCCOc3ccccc3)[nH]c2c1`: the Potency result was “inactive”.
For `CCOc1ccccc1C(=O)Nc1cccc2ccc(C)nc12`, the Potency result was “inactive”.
Regarding `CCOc1ccccc1-n1nnc(-c2nc(-c3ccccc3)no2)c1N`, the Potency entry was “inactive”.
The entry for `COc1ccc(-n2nc(C(=O)Nc3cccc(C)n3)c3c4ccccc4n(C)c3c2=O)cc1` is “inactive”.
For `CC(C)CCC[C@@H](C)[C@H]1CC[C@H]2[C@@H]3CC[C@@H]4C[C@H](O)CC[C@]4(C)[C@H]3CC[C@]12C`, the Potency entry is “inactive”.
The entry for `CCCCn1c(SCC(=O)Nc2ccc(F)cc2)nc2c(sc3ccccc32)c1=O` is “inactive”.
With `COc1ccc(CNC(=O)C(=O)NCC(c2ccco2)S(=O)(=O)c2ccc(C)cc2)cc1` (stereo not given), the Potency result was “inactive”.
Turning to `C[C@]12C[C@H](O)[C@H]3[C@@H](CCC4=CC(=O)CC[C@@]43C)[C@@H]1CC[C@@H]2C(=O)CO`, the Potency result is “inactive”.
In the case of `Cc1ccc(C)c(N2CCN(C(=O)c3ccc(Nc4nc5ccccc5n5nnnc45)cc3)CC2)c1`, the Potency entry is “inactive”.
As for `COc1ccccc1Oc1coc2cc(O)ccc2c1=O`, the Potency result is “inactive”.
With `Oc1ccc(C2(c3ccc(O)cc3)CC3CC2C2CCCC32)cc1` (stereo not given) the entry was “inactive”.
For `CCCNC(=O)N1CCCN(S(=O)(=O)c2ccc3c(ccn3CC)c2)CC1`, the Potency entry was “inactive”.
For `COC(=O)C1=C[C@@H](C(=O)OC)C2C3=C(C(=O)[C@]2(C)NC(=O)c2ccccc2)[C@H](C)n2c(=O)n(C)c(=O)n2[C@@H]3C1` (stereo not given in full), the Potency entry was “inactive”.
Consider `CNS(=O)(=O)c1cn(CC(=O)N2CCN(c3ccc(C(C)=O)cc3)CC2)cc1S(=O)(=O)NC`, for which the Potency result was “inactive”.
For `Cc1ccc(CNc2ncnc3onc(-c4ccc(F)cc4)c23)cc1`, the Potency entry is “inactive”.
Regarding `Cc1ccc(S(=O)(=O)N2CCN(c3nc(-c4cccs4)nc4cccnc34)CC2)cc1`, the Potency entry is “inactive”.
As to `O=S(=O)(Nc1cccc2cccnc12)c1ccccc1`, the Potency result is “inactive”.
With `CCOC(=O)c1ccc(N2C(=O)c3n[nH]c(-c4ccco4)c3C2c2ccc(F)cc2)cc1` (stereo not given), the Potency result is “inactive”.
The entry for `CC1CCN(c2ccc(-c3nc(C(C)C)no3)cc2[N+](=O)[O-])CC1` is “inactive”; for `CCOc1ccc(OCC)c(NS(=O)(=O)c2c(C)[nH]c(=O)[nH]c2=O)c1` it is “inactive”; for `CCCn1c(C)nc2c(N3CCCN(Cc4ccccc4)CC3)nc(C)nc21` it is “inactive”.
For `Cc1ccc(C(=O)Nc2onc3c2CCCC3)cc1`, the Potency result was “inactive”.
For the molecule `Cc1ccc(NC(=O)c2ncn(-c3ccccc3)n2)c(Cl)c1`, the Potency entry is “inactive”.
On to `Cc1cccc(-c2noc(-c3ccc(NCc4ccco4)c([N+](=O)[O-])c3)n2)c1`, for which the Potency result is “inactive”.
Consider `O=C(Nc1ccc(Cl)c(Cl)c1)Nc1ncc(-c2ccncc2)s1`, for which the Potency entry is “inactive”.
